PubChem BioAssay (EPA / NIEHS)
Records with an inconclusive call do not appear. Calls of active or inactive are those of the source. How the source made its calls: active means hit-call score of the fitted dose curve at least 0.9, where 1 is the maximum; inconclusive means response in the unintended direction; inactive means score below 0.9.

How the values were obtained:
[1] = molecular target: Tyrosine-protein phosphatase non-receptor type 12 (Homo sapiens) (UniProt Q05209); test: NVS_ENZ_hPTPN12: NovaScreen (NVS) Enzymatic Assay for human Protein Tyrosine Phosphatase Non-receptor Type 12 (PTPN12) (AID 2283204)
Chain of Tyrosine-protein phosphatase non-receptor type 12 (Homo sapiens) (Q05209 whole entry, looked up): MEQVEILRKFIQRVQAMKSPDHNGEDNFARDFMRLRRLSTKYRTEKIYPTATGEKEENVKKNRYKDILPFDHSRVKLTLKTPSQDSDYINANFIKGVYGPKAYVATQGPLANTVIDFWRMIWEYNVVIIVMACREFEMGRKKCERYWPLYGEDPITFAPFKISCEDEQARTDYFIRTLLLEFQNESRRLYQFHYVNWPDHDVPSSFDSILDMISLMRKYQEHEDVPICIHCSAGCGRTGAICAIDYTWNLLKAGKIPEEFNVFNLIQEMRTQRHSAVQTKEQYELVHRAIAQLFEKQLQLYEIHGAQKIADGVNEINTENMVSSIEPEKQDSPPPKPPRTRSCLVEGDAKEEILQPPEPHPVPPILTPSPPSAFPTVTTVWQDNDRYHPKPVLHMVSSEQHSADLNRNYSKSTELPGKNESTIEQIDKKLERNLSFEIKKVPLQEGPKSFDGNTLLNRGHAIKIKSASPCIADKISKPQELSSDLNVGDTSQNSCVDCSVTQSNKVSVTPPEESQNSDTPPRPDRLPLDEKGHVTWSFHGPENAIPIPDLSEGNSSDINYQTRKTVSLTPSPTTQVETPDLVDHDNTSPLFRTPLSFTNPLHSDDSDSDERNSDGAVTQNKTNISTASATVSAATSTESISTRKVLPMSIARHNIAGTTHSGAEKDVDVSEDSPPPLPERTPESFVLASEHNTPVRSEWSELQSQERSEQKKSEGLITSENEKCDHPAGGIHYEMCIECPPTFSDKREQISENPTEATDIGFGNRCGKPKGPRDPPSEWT
Outline: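 Single-concentration duplicates (25 uM) preceded singleton concentration-response up to 50 uM for chemicals passing threshold. Cell-free recombinant PTPN12 activity was read 1.33 h after dosing via fluorescence after mobility-shift separation; loss of signal versus DMSO.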

[2] = molecular target: Tyrosine-protein phosphatase non-receptor type 14 (Homo sapiens) (UniProt Q15678); test: NVS_ENZ_hPTPN14: NovaScreen (NVS) Enzymatic Assay for human Protein Tyrosine Phosphatase Non-receptor Type 14 (PTPN14) (AID 2283206)
Outline: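 Cell-free recombinant human PTPN14 with fluorescent substrate, read 0.5 h after dosing by fluorescence and electrophoretic mobility shift separating substrate from product. Primary screen at 25 uM in duplicate; hits run to 50 uM maximum; loss of signal versus DMSO.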

[3] = molecular target: human Protein Tyrosine Phosphatase Receptor Type B (PTPRB), PTPRB (gene 5787) (UniProt P23467); test: NVS_ENZ_hPTPRB: NovaScreen (NVS) Enzymatic Assay for human Protein Tyrosine Phosphatase Receptor Type B (PTPRB) (AID 2283211)
Outline: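 Recombinant human PTPRB with a fluorescent substrate, product separated by electrophoretic mobility shift; read 1 h after dosing. Primary screen in duplicate at 25 uM; actives then retested in concentration series; loss of signal versus DMSO.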

[4] = molecular target: human Vascular Endothelial Growth Factor Receptor 1 (VEGFR1), FLT1 (gene 2321) (UniProt P17948); test: NVS_ENZ_hVEGFR1: NovaScreen (NVS) Enzymatic Assay for human Vascular Endothelial Growth Factor Receptor 1 (VEGFR1) (AID 2283226)
Outline: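 Cell-free assay of recombinant human VEGFR1 kinase with substrate, measured 1 h after dosing; fluorescence with electrophoretic mobility-shift separation of substrate and product, referenced to DMSO; primary screen at 25 uM in duplicate, actives then run in concentration series.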

[5] = molecular target: human Vascular Endothelial Growth Factor Receptor 3 (VEGFR3), FLT4 (gene 2324) (UniProt P35916); test: NVS_ENZ_hVEGFR3: NovaScreen (NVS) Enzymatic Assay for human Vascular Endothelial Growth Factor Receptor 3 (VEGFR3) (AID 2283229)
Chain of human Vascular Endothelial Growth Factor Receptor 3 (VEGFR3), FLT4 (gene 2324) (P35916 whole entry, looked up): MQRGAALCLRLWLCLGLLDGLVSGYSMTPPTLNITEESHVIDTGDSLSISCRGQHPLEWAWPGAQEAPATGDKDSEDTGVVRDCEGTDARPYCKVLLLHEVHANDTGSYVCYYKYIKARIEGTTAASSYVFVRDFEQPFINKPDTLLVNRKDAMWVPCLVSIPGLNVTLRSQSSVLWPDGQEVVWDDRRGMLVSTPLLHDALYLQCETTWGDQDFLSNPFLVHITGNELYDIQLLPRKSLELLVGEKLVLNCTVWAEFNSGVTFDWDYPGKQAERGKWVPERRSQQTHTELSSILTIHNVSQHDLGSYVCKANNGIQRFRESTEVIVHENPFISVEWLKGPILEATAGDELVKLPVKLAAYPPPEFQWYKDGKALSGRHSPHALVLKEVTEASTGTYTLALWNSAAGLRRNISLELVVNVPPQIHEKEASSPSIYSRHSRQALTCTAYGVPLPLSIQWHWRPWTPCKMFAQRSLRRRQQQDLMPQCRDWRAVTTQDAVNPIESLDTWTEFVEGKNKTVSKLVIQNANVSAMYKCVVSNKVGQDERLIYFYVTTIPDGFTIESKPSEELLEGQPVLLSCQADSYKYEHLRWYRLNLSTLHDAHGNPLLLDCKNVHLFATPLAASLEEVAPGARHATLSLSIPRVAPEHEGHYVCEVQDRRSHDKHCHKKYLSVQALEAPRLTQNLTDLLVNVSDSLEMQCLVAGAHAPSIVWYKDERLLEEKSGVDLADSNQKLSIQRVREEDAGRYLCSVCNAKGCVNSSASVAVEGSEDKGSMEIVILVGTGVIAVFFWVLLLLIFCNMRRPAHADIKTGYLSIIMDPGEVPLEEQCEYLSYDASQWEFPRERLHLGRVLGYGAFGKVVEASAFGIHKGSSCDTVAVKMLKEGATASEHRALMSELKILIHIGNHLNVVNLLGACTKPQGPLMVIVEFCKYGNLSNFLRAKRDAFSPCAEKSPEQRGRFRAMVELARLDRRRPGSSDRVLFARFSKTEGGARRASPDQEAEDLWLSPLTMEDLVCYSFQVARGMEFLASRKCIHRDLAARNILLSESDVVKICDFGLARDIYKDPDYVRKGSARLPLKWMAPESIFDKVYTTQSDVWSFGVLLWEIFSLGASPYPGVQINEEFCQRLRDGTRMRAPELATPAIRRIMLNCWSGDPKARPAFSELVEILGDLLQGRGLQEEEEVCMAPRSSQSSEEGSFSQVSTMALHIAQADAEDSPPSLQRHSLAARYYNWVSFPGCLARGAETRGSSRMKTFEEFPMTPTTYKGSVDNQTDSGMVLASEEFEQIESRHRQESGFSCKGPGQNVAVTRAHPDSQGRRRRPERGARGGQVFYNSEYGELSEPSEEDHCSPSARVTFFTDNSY
Outline: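 Cell-free recombinant VEGFR3 kinase reaction with fluorescent substrate, read 1 h after dosing by electrophoretic mobility shift separation of substrate and product. Single-concentration duplicate screen at 25 uM, then concentration-response up to 50 uM; loss of activity versus DMSO.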

[6] = molecular target: Tyrosine-protein phosphatase non-receptor type 13 (Homo sapiens) (UniProt Q12923); test: NVS_ENZ_hPTPN13: NovaScreen (NVS) Enzymatic Assay for human Protein Tyrosine Phosphatase Non-receptor Type 13 (PTPN13) (AID 2283205)
Outline: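 Cell-free assay of recombinant human PTPN13 with a fluorescent substrate, product separated by electrophoretic mobility shift and read 0.5 h after dosing. Primary screen at 25 uM in duplicate, then concentration-response up to 50 uM. Loss of signal fitted against DMSO.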

[7] = molecular target: human Protein Tyrosine Phosphatase Non-receptor Type 4 (PTPN4), PTPN4 (gene 5775) (UniProt P29074); test: NVS_ENZ_hPTPN4: NovaScreen (NVS) Enzymatic Assay for human Protein Tyrosine Phosphatase Non-receptor Type 4 (PTPN4) (AID 2283208)
Outline: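 Cell-free assay of PTPN4 expressed in Sf9 cells, using a fluorescent substrate with product separated by mobility shift; read 1.33 h after dosing. Single-point screen at 25 uM, then concentration-response up to 50 uM. Loss of signal relative to DMSO.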

[8] = molecular target: human Protein Tyrosine Phosphatase Non-receptor Type 9 (PTPN9), PTPN9 (gene 5780) (UniProt P43378); test: NVS_ENZ_hPTPN9: NovaScreen (NVS) Enzymatic Assay for human Protein Tyrosine Phosphatase Non-receptor Type 9 (PTPN9) (AID 2283209)
Chain of human Protein Tyrosine Phosphatase Non-receptor Type 9 (PTPN9), PTPN9 (gene 5780) (P43378 whole entry, looked up): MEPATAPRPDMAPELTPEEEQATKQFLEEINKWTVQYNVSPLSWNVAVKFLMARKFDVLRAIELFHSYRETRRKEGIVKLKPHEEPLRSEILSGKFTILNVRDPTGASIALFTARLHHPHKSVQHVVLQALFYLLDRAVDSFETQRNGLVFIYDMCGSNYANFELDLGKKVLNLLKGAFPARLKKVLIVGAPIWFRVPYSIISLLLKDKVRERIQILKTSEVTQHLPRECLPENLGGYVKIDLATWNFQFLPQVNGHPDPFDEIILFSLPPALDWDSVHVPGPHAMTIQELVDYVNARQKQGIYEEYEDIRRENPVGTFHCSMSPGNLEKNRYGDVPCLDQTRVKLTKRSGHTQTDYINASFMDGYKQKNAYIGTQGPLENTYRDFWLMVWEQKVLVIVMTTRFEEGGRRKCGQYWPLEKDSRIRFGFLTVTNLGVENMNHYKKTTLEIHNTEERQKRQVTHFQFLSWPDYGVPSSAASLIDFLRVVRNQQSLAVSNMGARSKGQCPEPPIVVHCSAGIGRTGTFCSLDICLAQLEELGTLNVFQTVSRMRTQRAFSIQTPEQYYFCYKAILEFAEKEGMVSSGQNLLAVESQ
Outline: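 Sf9-expressed enzyme in a cell-free assay, fluorescence read 1.33 h after dosing with mobility-shift separation of substrate and product. Tested at 25 uM in duplicate, then up to 50 uM; signal loss versus DMSO.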

[9] = molecular target: human Protein Tyrosine Phosphatase Receptor Type F (PTPRF), PTPRF (gene 5792) (UniProt P10586); test: NVS_ENZ_hPTPRF: NovaScreen (NVS) Enzymatic Assay for human Protein Tyrosine Phosphatase Receptor Type F (PTPRF) (AID 2283213)
Chain of human Protein Tyrosine Phosphatase Receptor Type F (PTPRF), PTPRF (gene 5792) (P10586 whole entry, looked up): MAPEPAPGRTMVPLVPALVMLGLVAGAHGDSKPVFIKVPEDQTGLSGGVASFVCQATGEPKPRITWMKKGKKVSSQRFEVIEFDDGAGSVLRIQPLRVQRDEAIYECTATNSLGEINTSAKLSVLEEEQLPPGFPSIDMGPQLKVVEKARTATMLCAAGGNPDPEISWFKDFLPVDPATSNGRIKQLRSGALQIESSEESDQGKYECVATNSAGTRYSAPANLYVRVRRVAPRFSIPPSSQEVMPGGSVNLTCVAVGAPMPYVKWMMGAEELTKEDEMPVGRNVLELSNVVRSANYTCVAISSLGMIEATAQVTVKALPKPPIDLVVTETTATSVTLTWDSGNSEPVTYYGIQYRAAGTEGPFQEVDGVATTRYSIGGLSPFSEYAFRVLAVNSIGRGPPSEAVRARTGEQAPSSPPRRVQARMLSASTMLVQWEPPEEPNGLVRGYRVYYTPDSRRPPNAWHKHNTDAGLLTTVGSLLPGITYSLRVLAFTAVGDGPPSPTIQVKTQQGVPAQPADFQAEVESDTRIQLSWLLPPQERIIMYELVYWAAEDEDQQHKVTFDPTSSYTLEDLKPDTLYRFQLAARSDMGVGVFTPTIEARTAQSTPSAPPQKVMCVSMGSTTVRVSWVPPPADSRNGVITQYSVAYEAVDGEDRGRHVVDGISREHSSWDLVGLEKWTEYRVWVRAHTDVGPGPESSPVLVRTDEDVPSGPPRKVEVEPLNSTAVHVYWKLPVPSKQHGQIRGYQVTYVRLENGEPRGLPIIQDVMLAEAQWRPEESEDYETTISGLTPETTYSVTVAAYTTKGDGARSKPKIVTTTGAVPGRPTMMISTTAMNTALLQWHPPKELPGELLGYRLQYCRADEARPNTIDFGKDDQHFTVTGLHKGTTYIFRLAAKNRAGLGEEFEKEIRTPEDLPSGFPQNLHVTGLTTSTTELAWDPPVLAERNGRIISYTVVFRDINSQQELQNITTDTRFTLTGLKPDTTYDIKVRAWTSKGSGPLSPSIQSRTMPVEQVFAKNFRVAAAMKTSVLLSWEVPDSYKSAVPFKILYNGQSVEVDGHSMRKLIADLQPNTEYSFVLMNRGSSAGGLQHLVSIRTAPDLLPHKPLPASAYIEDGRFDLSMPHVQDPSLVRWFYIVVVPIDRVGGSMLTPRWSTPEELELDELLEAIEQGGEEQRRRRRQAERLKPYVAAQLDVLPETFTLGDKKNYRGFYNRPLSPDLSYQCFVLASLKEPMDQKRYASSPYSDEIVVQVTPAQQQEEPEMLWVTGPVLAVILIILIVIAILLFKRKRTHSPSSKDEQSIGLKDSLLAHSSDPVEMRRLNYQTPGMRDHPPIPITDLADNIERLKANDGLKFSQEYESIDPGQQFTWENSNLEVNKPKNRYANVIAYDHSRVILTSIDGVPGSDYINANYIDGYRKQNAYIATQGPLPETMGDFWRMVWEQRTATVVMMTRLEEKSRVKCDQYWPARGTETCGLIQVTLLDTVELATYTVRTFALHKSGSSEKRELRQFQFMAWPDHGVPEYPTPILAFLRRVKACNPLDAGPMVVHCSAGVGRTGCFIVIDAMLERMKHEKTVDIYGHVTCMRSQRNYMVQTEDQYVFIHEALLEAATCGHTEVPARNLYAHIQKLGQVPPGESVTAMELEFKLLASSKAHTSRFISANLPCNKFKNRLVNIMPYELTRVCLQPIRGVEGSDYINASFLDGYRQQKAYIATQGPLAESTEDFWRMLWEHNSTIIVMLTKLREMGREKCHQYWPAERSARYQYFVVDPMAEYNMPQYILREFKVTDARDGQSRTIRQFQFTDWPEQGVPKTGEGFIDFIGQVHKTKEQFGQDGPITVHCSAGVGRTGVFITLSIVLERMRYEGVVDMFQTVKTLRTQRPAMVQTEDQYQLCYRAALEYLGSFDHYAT
Outline: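 Cell-free fluorescence enzyme assay with recombinant protein and substrate; product separated by electrophoretic mobility shift. Read 1 h after dosing, single 25 uM duplicate screen, then concentration-response up to 50 uM; loss of signal vs DMSO.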

[10] = molecular target: human Sirtuin 2 (SIRT2), SIRT2 (gene 22933) (UniProt Q8IXJ6); test: NVS_ENZ_hSIRT2: NovaScreen (NVS) Enzymatic Assay for human Sirtuin 2 (SIRT2) (AID 2283217)
Chain of human Sirtuin 2 (SIRT2), SIRT2 (gene 22933) (Q8IXJ6 whole entry, looked up): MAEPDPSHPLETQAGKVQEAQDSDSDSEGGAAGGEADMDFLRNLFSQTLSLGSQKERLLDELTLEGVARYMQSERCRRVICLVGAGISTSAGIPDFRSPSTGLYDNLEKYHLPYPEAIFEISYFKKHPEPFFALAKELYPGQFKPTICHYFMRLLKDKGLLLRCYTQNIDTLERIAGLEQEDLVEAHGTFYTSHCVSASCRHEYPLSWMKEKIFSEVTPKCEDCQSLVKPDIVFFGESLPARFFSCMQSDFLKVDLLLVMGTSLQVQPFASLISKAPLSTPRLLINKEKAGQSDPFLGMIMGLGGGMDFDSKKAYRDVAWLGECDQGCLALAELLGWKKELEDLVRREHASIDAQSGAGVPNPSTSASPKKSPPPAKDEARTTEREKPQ
Outline: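 Cell-free recombinant human SIRT2, fluorescent substrate with product separated by electrophoretic mobility shift, 1 hr. Screened in duplicate at 25 uM; hits rerun singly in concentration-response up to 50 uM, relative to DMSO.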

[11] = molecular target: human Sirtuin 1 (SIRT1), SIRT1 (gene 23411) (UniProt Q96EB6); test: NVS_ENZ_hSIRT1: NovaScreen (NVS) Enzymatic Assay for human Sirtuin 1 (SIRT1) (AID 2283219)
Outline: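 Cell-free recombinant SIRT1 with a fluorescent substrate; substrate and product separated by electrophoretic mobility shift and read by fluorescence intensity, 1 h after dosing. Primary screen at 25 uM in duplicate; hits re-run in concentration-response up to 50 uM, relative to DMSO.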

[12] = molecular target: human Vascular Endothelial Growth Factor Receptor 2 (VEGFR2), KDR (gene 3791) (UniProt P35968); test: NVS_ENZ_hVEGFR2: NovaScreen (NVS) Enzymatic Assay for human Vascular Endothelial Growth Factor Receptor 2 (VEGFR2) (AID 2283230)
Outline: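 Cell-free recombinant VEGFR2 kinase, fluorescent substrate with electrophoretic mobility-shift separation; read 1 h after dosing. Screened at 25 uM in duplicate, hits to concentration-response up to 50 uM; loss-of-signal versus DMSO.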

[13] = molecular target: human Rho Associated Coiled-coil Containing Protein Kinase 1 (ROCK1), ROCK1 (gene 6093) (UniProt Q13464); test: NVS_ENZ_hROCK1: NovaScreen (NVS) Enzymatic Assay for human Rho Associated Coiled-coil Containing Protein Kinase 1 (ROCK1) (AID 2283214)
Outline: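 Cell-free recombinant human ROCK1 activity assay; fluorescent substrate and product separated by electrophoretic mobility shift, read 1 h after dosing. Screened in duplicate at 25 uM; loss of signal versus DMSO baseline scored as inhibition.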

[14] = molecular target: human Protein Tyrosine Phosphatase Non-receptor Type 6 (PTPN6), PTPN6 (gene 5777) (UniProt P29350); test: NVS_ENZ_hPTPN6: NovaScreen (NVS) Enzymatic Assay for human Protein Tyrosine Phosphatase Non-receptor Type 6 (PTPN6) (AID 2283210)
Outline: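 Cell-free assay with recombinant PTPN6 expressed in SF9 cells, fluorescent substrate, product separated from substrate by electrophoretic mobility shift; read 1.33 hours after dosing. Primary screen in duplicate at 25 uM, actives retested in concentration series; DMSO baseline.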

[15] = molecular target: human Protein Tyrosine Phosphatase Receptor Type M (PTPRM), PTPRM (gene 5797) (UniProt P28827); test: NVS_ENZ_hPTPRM: NovaScreen (NVS) Enzymatic Assay for human Protein Tyrosine Phosphatase Receptor Type M (PTPRM) (AID 2283215)
Outline: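 Cell-free recombinant PTPRM with fluorogenic substrate; product separated from substrate by electrophoretic mobility shift and read by fluorescence, 1.33 h after dosing. Primary screen single concentration (25 uM) in duplicate; actives retested in concentration series; loss of signal versus DMSO.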

[16] = molecular target: rabbit Imidazoline 2 Central (I2C), CKB (gene 100009085) (UniProt P00567); test: NVS_ENZ_rabI2C: NovaScreen (NVS) Enzymatic Assay for rabbit Imidazoline 2 Central (I2C) (AID 2283228)
Outline: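 Rabbit brain membranes, cell-free; readout by filter-based scintillation counting 1.5 hours after dosing, loss of signal vs DMSO. Initial duplicate test at 25 uM, then concentration-response with 50 uM top concentration.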

[17] = molecular target: human Tropomyosin Receptor Kinase A (TRKA), NTRK1 (gene 4914) (UniProt P04629); test: NVS_ENZ_hTrkA: NovaScreen (NVS) Enzymatic Assay for human Tropomyosin Receptor Kinase A (TRKA) (AID 2283224)
Outline: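 Recombinant human TrkA activity read after 1 h by fluorescence with electrophoretic mobility shift separating substrate and product. Primary screen in duplicate at 25 uM; actives were rerun in concentration-response up to 50 uM. Loss of signal versus DMSO.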

Measured: AC50

CC(C)c1cccc(C(C)C)c1N1C(=O)c2ccc(O)cc2C1=O
inactive: [1] | [2] | [3] | [4] | [5]

Cc1ccc(N)cc1O
not listed: [13] | [14] | [15] | [16] | [17]
inactive: all other assays above

COc1ccc2sc(C(=O)Nc3nnn[nH]3)c(OC(C)C)c2c1
active: [13] 7.67 µM
inactive: [12]

CC(C)=CCC/C(C)=C/CO
inactive: [8]

O=C1CCCCCN1
inactive: [14]

CN(C)c1ccc(N=NS(=O)(=O)O)cc1
inactive: [8] | [3] | [9] | [15] | [4] | [5] | [12]
active: [1] 12.5 µM | [6] 16.4 µM | [16] 23.8 µM

O=C1OC(=O)C2C3C=CC(C3)C12 (stereo not given)
inactive: [8] | [14]

CCC(C)(C)C(=O)O[C@H]1C[C@@H](C)C=C2C=C[C@H](C)[C@H](CC[C@@H]3C[C@@H](O)CC(=O)O3)[C@H]21
inactive: [12]
active: [1] 33.5 µM

Nc1nc2ncc(CNc3ccc(C(=O)N[C@@H](CCC(=O)O)C(=O)O)cc3)nc2c(=O)[nH]1
active: [2] 14.9 µM | [7] 41.9 µM

O=P(OC(CCl)CCl)(OC(CCl)CCl)OC(CCl)CCl
inactive: [15]

O=c1n(CC2CO2)c(=O)n(CC2CO2)c(=O)n1CC1CO1 (stereo not given)
inactive: [8] | [14]

O=C(O)c1cccc(Oc2ccccc2)c1
active: [6] 0.119 µM
inactive: [1] | [7] | [8] | [3] | [9] | [15] | [11] | [17] | [5]
